The whole screen tested about 1,200 compounds, of which about 210 (18%) were called active. Rule as the data show it: active = inhibition above about 30%; inactive = the rest. A selection follows.
Experiment: HTRF signal interference by compounds, confirmation, artefact control for SUMOylation inhibitor project, biochemical, uHTS (AID 2069)
Details: HTRF interference counterscreen, fluorescence, at 35 µM, active compounds read high

Row | Compound | inhibition
1 | CCOC(=O)C1=C(C)NC(=O)CC1c1cc2c(cc1[N+](=O)[O-])OCO2 (stereo not given) | -4.35% (inactive)
2 | CCOc1cc(CNc2cccc3ccccc23)cc(Br)c1OCC(=O)NC(C)(C)C | 12.7% (inactive)
3 | CCC(C)(C)C1CCc2c(sc(NC(=O)c3ccccc3C(=O)O)c2C#N)C1 (stereo not given) | 7.6% (inactive)
4 | NS(=O)(=O)c1ccc(-c2ccc(/C=C3\NC(=S)NC3=O)o2)cc1 | -17.4% (inactive)
5 | O=C(NNc1cc(N2CCCC2)nc(N2CCCC2)n1)c1ccc([N+](=O)[O-])cc1 | -2.1% (inactive)
6 | NC(=O)C1CCN(C2=C(NS(=O)(=O)c3ccccc3)C(=O)c3ccccc3C2=O)CC1 | -13.8% (inactive)
7 | CN(NC(=O)c1ccc(Cl)cc1)c1ncc(C(F)(F)F)cc1Cl | 4.95% (inactive)
8 | C/C(=N\NC(=O)c1cc(O)cc(O)c1)c1ccc(NC(=O)Cc2ccccc2)cc1 | 25.6% (inactive)
9 | CCOC(=O)COc1nc(-c2ccco2)cc(-c2ccco2)c1C#N | 22.2% (inactive)
10 | Cn1c(C(=O)N2COCC2(C)C)cc2c(=O)n3ccccc3nc21 | 55.8% (active)
11 | O=c1c(-c2ccccc2)coc2c(CN3CCCC3)c(O)ccc12 | 42% (active)
12 | N=c1c(S(=O)(=O)c2ccccc2)cc2c(=O)n3ccccc3nc2n1Cc1ccco1 | 14.8% (inactive)
13 | CCCN(CC1CC1)c1nc(N)c2c(N)nc(OC)cc2c1C#N | 10.2% (inactive)
14 | COC(=O)c1c(NC(=O)COC(=O)c2ccc(NC(=O)CC#N)cc2)sc2c1CCCCC2 | 4.25% (inactive)
15 | Cc1oc2c(c(C)cc3oc(=O)c(CC(=O)NCC(=O)NCC(=O)O)c(C)c32)c1C | 52.3% (active)
16 | Fc1ccc(NC(=S)Nc2ccc3nccnc3c2)cc1 | 7.9% (inactive)
17 | CC(=O)c1ccc2cccc3c2c1N=CN3C | -3.4% (inactive)
18 | O=C1NNC(c2ccccc2)=N/C1=C\c1ccccc1Cl | -7.9% (inactive)
19 | C[n+]1cccc2c(Br)ccc([O-])c21 | -20.8% (inactive)
20 | COc1ccc(C(N)c2nccc3cc(OC)c(OC)cc23)cc1OC (stereo not given) | -2.9% (inactive)
21 | CC1CCCCC1NC(=O)c1cc2c(=O)n3ccccc3nc2n1C (stereo not given) | 57.8% (active)
22 | O=C1c2ccccc2C(=O)C12OC2c1ccc(Cl)cc1 (stereo not given) | 4.4% (inactive)
23 | Cc1ccc(N=C2NC(=O)/C(=C\c3ccco3)S2)cc1 | -0.45% (inactive)

Row | Compound | inhibition
24 | Cn1cc2ccc(N)cc2n1 | 2.15% (inactive)
25 | CN1CCCc2cc3c(C(F)(F)F)cc(=O)oc3nc21 | 57.5% (active)
26 | CN(C)/C=N/c1nc2nccc(-c3cccc(Cl)c3)n2n1 | 57.1% (active)
27 | O=C(Cn1nnc2ccccc21)NCc1ccccc1 | -8.55% (inactive)
28 | O=C1C=C(Nc2ccccc2C(=O)O)c2ccccc2C1=O | -7.25% (inactive)
29 | N#Cc1c(N)nc2c(c1-c1ccc3c(c1)OCO3)CCc1ccccc1-2 | 13.8% (inactive)
30 | O=C(/C=C\c1ccco1)c1ccc(NC(=O)c2ccco2)cc1 | 0.2% (inactive)
31 | COc1cc2c(cc1OC)-c1cc3ccc4c(c3c[n+]1CC2)OCO4 | 24.4% (inactive)
32 | COc1cccc(NC(=O)Nc2nnc(-c3ccccc3SCc3ccccc3)s2)c1 | 2.35% (inactive)
33 | N#Cc1c(-c2ccco2)cc(-c2cccnc2)nc1N | 25.1% (inactive)
34 | S=C(Nc1ccc2nsnc2c1)NC1CCCCC1 | 10.2% (inactive)
35 | O=C(N/N=C/c1cc(Cl)cc([N+](=O)[O-])c1O)c1ccccc1NS(=O)(=O)c1cccs1 | 39.8% (active)
36 | O=C(Nc1nnc(-c2ccccc2SCc2ccccc2)s1)Nc1ccccc1F | 6.45% (inactive)
37 | C=CCn1c(NC(=O)c2ccc(Br)o2)c(S(=O)(=O)c2ccccc2)c2nc3ccccc3nc21 | 8.1% (inactive)
38 | COC(=O)c1c(C)oc(C)c1S(=O)(=O)NC(C)(C)C | 3.5% (inactive)
39 | CCCCCCC(C)OC(=O)c1ccccc1C(=O)O (stereo not given) | 3.05% (inactive)
40 | S=c1[nH]nc(-c2ccncc2)n1/N=C/c1cn(-c2ccccc2)nc1-c1ccc(Cl)cc1 | -1.35% (inactive)
41 | COc1cc2cc(NC(C)=O)cc(NCc3ccccc3)c2cc1OC | -19.9% (inactive)
42 | COc1cc2c(C#N)c(N3CCCCC3)nc(N)c2c(N)n1 | 25.2% (inactive)
43 | COc1cc2c(C#N)c(N3CCCC3)nc(N)c2c(N)n1 | 27.4% (inactive)
44 | COc1ccc(NC(=S)Nc2ccc3nsnc3c2)cc1 | 15.8% (inactive)
45 | O=C(O)c1ccc(N2N=C(c3ccccc3)CC2c2ccccc2)cc1 (stereo not given) | 60.1% (active)

— PubChem BioAssay AID2069 (Sanford-Burnham Center for Chemical Genomics, 2009)
